# Laboratory results as given in PubChem BioAssay (EPA / NIEHS).
# A structure can be active in one record and inactive in another. Calls of active or inactive are those of the source. How the source made its calls: active means hit-call score of the fitted dose curve at least 0.9, where 1 is the maximum; inactive means score below 0.9.
# What was measured:
# Details in all cases: primary human HUVEC with PBMC; actives raise or lower the signal
# [1] = read-out: Macrophage colony-stimulating factor (MCSF), CSF1 (gene 1435); assay: BSK_LPS_MCSF: BioMAP Diversity Plus: LPS Assay for Macrophage colony-stimulating factor (MCSF) Biomarker Activity (AID 2283083)
# Procedure, shortened: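 ELISA readout of M-CSF after 24 h compound exposure in a human endothelial/PBMC co-culture. Activity, in either direction, is fitted relative to DMSO vehicle.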
# [2] = read-out: Tissue Factor, F3 (gene 2152); assay: BSK_LPS_TissueFactor: BioMAP Diversity Plus: LPS Assay for Tissue Factor Biomarker Activity (AID 2283084)
# Procedure, shortened: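 ELISA signal for cell-surface Tissue Factor (CD142) was read 24 h after compound dosing of an LPS-stimulated human endothelial–PBMC primary co-culture. Gain or loss of signal was scored relative to DMSO.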
# [3] = read-out: Tumor necrosis factor (Homo sapiens) (UniProt P01375); assay: BSK_LPS_TNFa: BioMAP Diversity Plus: LPS Assay for Tumour Necrosis Factor alpha (TNFa) Biomarker Activity (AID 2283085);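 on AC50: TNFa protein level quantified by ELISA in the co-culture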
# Procedure, shortened: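 HUVEC/PBMC co-culture, LPS-stimulated; 24 h post-dose; TNFa by ELISA; gain or loss of signal fitted bidirectionally vs DMSO baseline.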
# [4] = read-out: Vascular cell adhesion molecule 1 (VCAM1), VCAM1 (gene 7412); assay: BSK_LPS_VCAM1: BioMAP Diversity Plus: LPS Assay for Vascular cell adhesion molecule 1 (VCAM1) Biomarker Activity (AID 2283086)
# Procedure, shortened: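 ELISA read-out of VCAM-1 at 24 h post-dosing in an LPS-driven HUVEC/PBMC primary human co-culture; gain or loss of signal fitted bidirectionally against DMSO baseline. Cytotoxicity tracked in parallel cultures by SRB total-protein staining.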
# CD38, CD38 (gene 952) = assay: BSK_SAg_CD38: BioMAP Diversity Plus: SAg Assay for CD38 Biomarker Activity (AID 2283087)
# Procedure, shortened: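 Measures CD38 on a human endothelial/PBMC co-culture driven by SEB and TSST-1, 24 h after compound exposure, using ELISA with fluorescence detection; DMSO defines baseline for bidirectional curve fitting.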
# CD40, CD40 (gene 958) = assay: BSK_SAg_CD40: BioMAP Diversity Plus: SAg Assay for CD40 Biomarker Activity (AID 2283088)
# Procedure, shortened: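 Compounds were dosed onto a human primary endothelial–PBMC co-culture, and after 24 h CD40 was quantified by ELISA using a fluorescence signal. Activity in either direction was fitted relative to DMSO.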
# CD69, CD69 (gene 969) = assay: BSK_SAg_CD69: BioMAP Diversity Plus: SAg Assay for CD69 Biomarker Activity (AID 2283089);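 on AC50: cell surface CD69 protein quantified by ELISA with fluorescence detection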
# Procedure, shortened: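 Primary human vascular co-culture (umbilical vein endothelium with peripheral blood mononuclear cells) exposed to test chemical for 24 h. CD69 levels quantified by fluorescence ELISA; DMSO served as negative control for bidirectional fitting.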
# [5] = read-out: Monocyte Chemoattractant Protein-1 (MCP1), CCL2 (gene 6347); assay: BSK_SAg_MCP1: BioMAP Diversity Plus: SAg Assay for Monocyte Chemoattractant Protein-1 (MCP1) Biomarker Activity (AID 2283090)
# Procedure, shortened: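 Values derive from bidirectional fitting of ELISA-measured MCP1 against DMSO controls. Readings were taken 24 h after dosing human vascular endothelial cells co-cultured with peripheral blood mononuclear cells under superantigen stimulation.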
# [6] = read-out: E-selectin (Homo sapiens) (UniProt P16581); assay: BSK_SAg_Eselectin: BioMAP Diversity Plus: SAg Assay for Eselectin Biomarker Activity (AID 2283091)
# Procedure, shortened: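 Co-culture: HUVEC + PBMC. Dose compound; 24 h. ELISA for E-selectin. Bidirectional fit vs DMSO.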
# [7] = read-out: Monokine induced gamma interferon (MIG), CXCL9 (gene 4283); assay: BSK_SAg_MIG: BioMAP Diversity Plus: SAg Assay for Monokine induced gamma interferon (MIG) Biomarker Activity (AID 2283092)
# Procedure, shortened: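 Endothelial cells and PBMC were co-cultured, exposed to test chemicals, and sampled 24 h later. MIG was measured by ELISA, and responses were fitted in both directions relative to DMSO.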
# Tumor necrosis factor (Homo sapiens), sequence (P01375 whole entry, looked up): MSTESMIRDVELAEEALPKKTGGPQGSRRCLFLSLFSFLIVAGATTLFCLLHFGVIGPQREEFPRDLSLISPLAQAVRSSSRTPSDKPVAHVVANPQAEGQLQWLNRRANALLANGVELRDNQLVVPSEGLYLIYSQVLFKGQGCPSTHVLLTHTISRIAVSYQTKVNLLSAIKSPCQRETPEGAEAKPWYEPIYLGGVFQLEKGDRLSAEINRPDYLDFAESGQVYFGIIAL
# E-selectin (Homo sapiens), sequence (P16581 whole entry, looked up): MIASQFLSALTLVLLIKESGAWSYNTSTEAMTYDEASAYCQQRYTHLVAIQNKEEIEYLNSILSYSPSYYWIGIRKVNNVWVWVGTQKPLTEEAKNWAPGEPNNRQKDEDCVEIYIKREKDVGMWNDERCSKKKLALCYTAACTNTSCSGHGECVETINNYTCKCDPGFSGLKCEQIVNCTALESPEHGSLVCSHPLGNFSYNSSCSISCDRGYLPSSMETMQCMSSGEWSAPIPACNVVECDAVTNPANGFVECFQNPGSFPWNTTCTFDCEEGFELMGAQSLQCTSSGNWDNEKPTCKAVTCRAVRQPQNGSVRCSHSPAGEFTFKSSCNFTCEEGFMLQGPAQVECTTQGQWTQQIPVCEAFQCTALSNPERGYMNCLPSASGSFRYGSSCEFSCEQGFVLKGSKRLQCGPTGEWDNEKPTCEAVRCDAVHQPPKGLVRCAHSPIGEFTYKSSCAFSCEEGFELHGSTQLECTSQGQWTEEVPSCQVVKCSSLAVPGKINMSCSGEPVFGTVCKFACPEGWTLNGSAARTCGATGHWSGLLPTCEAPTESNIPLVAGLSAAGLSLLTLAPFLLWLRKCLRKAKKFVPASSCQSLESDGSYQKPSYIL
SMILES,outcome [1],outcome [2],outcome [3],outcome [4],"outcome (CD38, CD38 (gene 952))","outcome (CD40, CD40 (gene 958))","outcome (CD69, CD69 (gene 969))",outcome [5],outcome [6],outcome [7],"AC50 (CD69, CD69 (gene 969))",AC50 [6],AC50 [4],"AC50 (CD38, CD38 (gene 952))",AC50 [2],AC50 [3],AC50 [1],"AC50 (CD40, CD40 (gene 958))",AC50 [5],AC50 [7]
O=C(CCl)NCO,inactive,inactive,inactive,inactive,inactive,inactive,inactive,inactive,inactive,inactive,–,–,–,–,–,–,–,–,–,–
CCCCN(CCCC)C(=S)[S-].CCCCN(CCCC)C(=S)[S-].[Ni+2],inactive,inactive,inactive,inactive,inactive,inactive,inactive,inactive,inactive,inactive,–,–,–,–,–,–,–,–,–,–
CC(C)(COCC1CO1)COCC1CO1 (stereo not drawn),inactive,inactive,inactive,inactive,inactive,inactive,–,inactive,–,inactive,20 µM (active),20 µM (active),–,–,–,–,–,–,–,–
CCCCOC(=O)COC(=O)c1ccccc1C(=O)OCCCC,inactive,inactive,inactive,inactive,inactive,inactive,inactive,inactive,inactive,inactive,–,–,–,–,–,–,–,–,–,–
CCOP(=S)(OCC)OP(=S)(OCC)OCC,inactive,inactive,inactive,–,–,inactive,–,inactive,–,inactive,30.1 µM (active),35.4 µM (active),20 µM (active),31.8 µM (active),–,–,–,–,–,–
CCOC(=O)C(SP(=S)(OC)OC)c1ccccc1 (stereo not drawn),inactive,inactive,inactive,–,–,inactive,–,inactive,inactive,inactive,20 µM (active),–,14.6 µM (active),20 µM (active),–,–,–,–,–,–
c1ccc2sc(SNC3CCCCC3)nc2c1,inactive,–,–,inactive,inactive,inactive,inactive,inactive,inactive,inactive,–,–,–,–,0.676 µM (active),30.5 µM (active),–,–,–,–
O=C(Cc1ccccc1)OCCc1ccccc1,inactive,inactive,inactive,inactive,inactive,inactive,inactive,inactive,inactive,inactive,–,–,–,–,–,–,–,–,–,–
CN(C)C(=S)S,inactive,inactive,inactive,inactive,inactive,inactive,inactive,inactive,inactive,inactive,–,–,–,–,–,–,–,–,–,–
Cc1cc(C(C)(C)c2ccc(O)c(C)c2)ccc1O,–,inactive,inactive,inactive,–,–,–,–,–,inactive,15.4 µM (active),14.8 µM (active),–,14.7 µM (active),–,–,15.1 µM (active),15.4 µM (active),15.9 µM (active),–
CC(C)=CC1C(C(=O)OCc2cccc(Oc3ccccc3)c2)C1(C)C (stereo not drawn),inactive,inactive,inactive,inactive,inactive,inactive,inactive,inactive,–,inactive,–,6.45 µM (active),–,–,–,–,–,–,–,–
CC1(C)[C@H](C(=O)O[C@H](C#N)c2cccc(Oc3ccccc3)c2)[C@@H]1/C=C(\Cl)C(F)(F)F,inactive,inactive,inactive,inactive,inactive,–,inactive,inactive,inactive,inactive,3.39 µM (active),–,–,5.06 µM (active),–,2.79 µM (active),–,4.51 µM (active),–,–
CC(C)(C)c1cc([N+](=O)[O-])cc(C(C)(C)C)c1O,–,inactive,inactive,inactive,–,–,–,–,–,inactive,0.322 µM (active),0.219 µM (active),–,0.332 µM (active),–,–,0.452 µM (active),0.474 µM (active),0.458 µM (active),–
C[C@]12CC[C@@H](O)C[C@@H]1CC[C@@H]1[C@@H]2CC[C@]2(C)C(=O)CC[C@@H]12,inactive,inactive,inactive,inactive,inactive,inactive,inactive,inactive,inactive,inactive,–,–,–,–,–,–,–,–,–,–
NC(=O)CCl,inactive,inactive,inactive,inactive,inactive,inactive,inactive,inactive,inactive,inactive,–,–,–,–,–,–,–,–,–,–
O=C(O)COc1cc(Cl)c(Cl)cc1Cl,inactive,inactive,inactive,inactive,inactive,inactive,inactive,inactive,inactive,inactive,–,–,–,–,–,–,–,–,–,–
COCC(=O)N(c1c(C)cccc1C)[C@H](C)C(=O)OC,inactive,inactive,inactive,inactive,inactive,inactive,inactive,inactive,inactive,inactive,–,–,–,–,–,–,–,–,–,–
O=S(=O)(c1ccc(Cl)cc1)c1cc(Cl)c(Cl)cc1Cl,inactive,inactive,inactive,inactive,–,inactive,inactive,inactive,inactive,inactive,–,–,–,3.97 µM (active),–,–,–,–,–,–
O=S(=O)(C(Cl)(Cl)Cl)C(Cl)(Cl)Cl,–,–,inactive,–,–,–,–,–,–,–,3.57 µM (active),3.13 µM (active),2.28 µM (active),2.64 µM (active),3.21 µM (active),–,1.83 µM (active),2.74 µM (active),4.17 µM (active),7.79 µM (active)
CCC(C)(C#N)N=NC(C)(C#N)CC (stereo not drawn),inactive,inactive,inactive,inactive,inactive,inactive,inactive,inactive,inactive,inactive,–,–,–,–,–,–,–,–,–,–

SMILES,outcome [1],outcome [2],outcome [3],outcome [4],"outcome (CD38, CD38 (gene 952))","outcome (CD40, CD40 (gene 958))","outcome (CD69, CD69 (gene 969))",outcome [5],outcome [6],outcome [7],"AC50 (CD69, CD69 (gene 969))",AC50 [6],AC50 [4],"AC50 (CD38, CD38 (gene 952))",AC50 [2],AC50 [3],AC50 [1],"AC50 (CD40, CD40 (gene 958))",AC50 [5],AC50 [7]
Oc1c(Cl)cc(Cl)cc1Cl,inactive,inactive,inactive,inactive,inactive,–,inactive,inactive,inactive,inactive,–,–,–,–,–,–,–,13.3 µM (active),–,–
OC(Cc1ccccc1Cl)(Cn1[nH]cnc1=S)C1(Cl)CC1 (stereo not drawn),inactive,inactive,inactive,inactive,–,–,–,inactive,inactive,inactive,14.1 µM (active),–,–,20 µM (active),–,–,–,20 µM (active),–,–
Cc1cccc(OP(=O)(Oc2cccc(C)c2)Oc2cccc(C)c2)c1,inactive,inactive,–,inactive,inactive,inactive,inactive,inactive,inactive,inactive,–,–,–,–,–,32.3 µM (active),–,–,–,–
CCOC(=O)CC(=O)CCl,–,–,–,–,–,–,–,–,–,inactive,27 µM (active),20 µM (active),7.27 µM (active),24.6 µM (active),33.1 µM (active),34.9 µM (active),20 µM (active),20 µM (active),20 µM (active),–
CC(C)O.CC(C)O.OCCN(CCO)CCO.OCCN(CCO)CCO.[Ti],inactive,–,inactive,inactive,inactive,inactive,inactive,inactive,inactive,inactive,–,–,–,–,1.38 µM (active),–,–,–,–,–
Cc1ccc2nc3sc(=O)sc3nc2c1,inactive,inactive,inactive,–,–,–,inactive,inactive,–,inactive,–,8.11 µM (active),7.61 µM (active),6.68 µM (active),–,–,–,6.41 µM (active),–,–
OCCCCO,inactive,inactive,inactive,inactive,inactive,inactive,inactive,inactive,inactive,inactive,–,–,–,–,–,–,–,–,–,–
O=c1oc2ccccc2c(O)c1C(CC(O)c1ccc(-c2ccc(Br)cc2)cc1)c1ccccc1 (stereo not drawn),–,–,inactive,–,–,–,–,–,–,–,19.1 µM (active),28.6 µM (active),14.1 µM (active),23 µM (active),19.1 µM (active),–,12.8 µM (active),14.1 µM (active),22.6 µM (active),33.3 µM (active)
Cc1c([N+](=O)[O-])c(C)c([N+](=O)[O-])c(C(C)(C)C)c1[N+](=O)[O-],inactive,inactive,–,inactive,–,inactive,inactive,inactive,inactive,inactive,–,–,–,1.63 µM (active),–,28 µM (active),–,–,–,–
O=[N+]([O-])c1cccc2ccccc12,inactive,inactive,inactive,inactive,inactive,inactive,inactive,inactive,inactive,inactive,–,–,–,–,–,–,–,–,–,–
Cc1ccccc1OP(=O)(Oc1ccccc1)Oc1ccccc1,–,inactive,inactive,–,–,–,–,–,–,inactive,28.1 µM (active),30.9 µM (active),20 µM (active),20 µM (active),–,–,20 µM (active),28.3 µM (active),20 µM (active),–
Oc1cc(Cl)c(Cl)cc1Cl,–,inactive,inactive,–,–,–,–,–,–,inactive,20 µM (active),26.5 µM (active),32 µM (active),26.8 µM (active),–,–,20 µM (active),24.8 µM (active),32.2 µM (active),–
N#Cc1cccnc1,inactive,inactive,inactive,inactive,inactive,inactive,inactive,inactive,inactive,inactive,–,–,–,–,–,–,–,–,–,–
CCN(CC)C(=O)C(Cl)=C(C)OP(=O)(OC)OC,inactive,inactive,inactive,inactive,inactive,inactive,inactive,inactive,inactive,inactive,–,–,–,–,–,–,–,–,–,–
OC(Cc1ccccc1Cl)(Cn1cncn1)C1(Cl)CC1 (stereo not drawn),inactive,inactive,inactive,inactive,inactive,inactive,inactive,inactive,inactive,inactive,–,–,–,–,–,–,–,–,–,–
O=[N+]([O-])c1ccc(Nc2ccccc2)cc1,inactive,inactive,–,inactive,inactive,inactive,inactive,inactive,inactive,inactive,–,–,–,–,–,32.5 µM (active),–,–,–,–
Cc1cc(Cl)ccc1OC(C)C(=O)O (stereo not drawn),inactive,inactive,inactive,inactive,inactive,inactive,inactive,inactive,inactive,inactive,–,–,–,–,–,–,–,–,–,–
CCCCCCCCCCCCN(C)C,inactive,inactive,inactive,inactive,inactive,inactive,inactive,inactive,inactive,inactive,–,–,–,–,–,–,–,–,–,–
Oc1ccc(Cc2ccc(O)cc2)cc1,inactive,inactive,inactive,inactive,inactive,inactive,inactive,inactive,inactive,inactive,–,–,–,–,–,–,–,–,–,–
O=C(O)C1(c2ccc3c(c2)OC[C@H](Cc2ccc(-c4ccccc4)cc2)[C@H]3O)CCCC1,inactive,inactive,inactive,–,–,–,inactive,–,–,inactive,–,14.1 µM (active),20 µM (active),23.3 µM (active),–,–,–,20 µM (active),20 µM (active),–
